Among the data in PMC7819943, “Rice protein-binding microarrays: a tool to detect cis-acting elements near promoter regions in rice” are binding signal values, retold here.

The full ranking holds about 68,000 sequences; the median of “fluorescence intensity (a.u.)” is about 9,100, and the highest 2% start at about 16,000. What follows is part of a selection rich in the highest values, with near analogues and random picks from the rest.

Chain of OsWRKY34 (Q0JBA9 entry or part of it): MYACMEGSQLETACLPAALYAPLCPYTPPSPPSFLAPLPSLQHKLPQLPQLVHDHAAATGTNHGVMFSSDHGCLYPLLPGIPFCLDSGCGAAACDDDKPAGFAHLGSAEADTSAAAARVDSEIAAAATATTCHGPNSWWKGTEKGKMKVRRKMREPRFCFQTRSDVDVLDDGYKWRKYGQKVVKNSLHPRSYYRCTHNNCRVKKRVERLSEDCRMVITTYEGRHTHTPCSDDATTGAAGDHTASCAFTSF

The target in the assay is OsWRKY34 (Oryza sativa, UniProt Q0JBA9 1-250). Kind of assay: protein-binding microarray (RPBM); PBS, 2% BSA, 51.3 ng/ul salmon testes DNA, 50 uM zinc acetate, 200 nM TF, 25 C, 1 h; high values mean tight binding. Conditions: protein: recombinant; tags: N-terminal polyhistidine and DsRed monomer fusion (pET32a); label: CyDye5-dUTP incorporated in the synthesized complementary strand; 3' TTTTT single-stranded linker to array surface; dsDNA, one strand shown. An outline of the steps:
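Per-feature fluorescence intensity (arbitrary units), read on an Axon 4000B scanner, is the binding signal. Transcription factors carrying an N-terminal polyhistidine tag and DsRed fusion were expressed in E. coli BL21-CodonPlus and purified on Ni–NTA. A custom Agilent array, made double-stranded by primer extension with Cy5-dUTP and blocked with 2% BSA, was incubated with 200 nM protein in PBS, 2% BSA, salmon testes DNA and 50 µM zinc acetate at 25 °C for 1 h and then washed.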
Consider “TTATACTCCCTCCGTTTCGAAATGTTTGACGCCGTTGACTCGGAGTCACCTAGTGCAG”, for which the binding signal is 11400 fluorescence intensity (a.u.).

Take “GTTGGGAAGGAAAGGGAGGGGTTGGTGCTCTCCTCCTCTTCGGAGTCACCTAGTGCAG”: the binding signal was 9740 fluorescence intensity (a.u.).

Take “AAGCGCCTGGTAGCGGAGAGTGGGAAAGAGCTGGCTGGCGCGGAGTCACCTAGTGCAG”: the binding signal was 60400 fluorescence intensity (a.u.).

Regarding “TGGTCAAGCCCTTTTTGATCTTTTTTTTTCTGTCTCATGCCGGAGTCACCTAGTGCAG”, the binding signal is 9610 fluorescence intensity (a.u.).

As for “ATTTGATACTTCTCTCGCCTTTCTTTATTATTCTCCCGCTCGGAGTCACCTAGTGCAG”, the binding signal is 8420 fluorescence intensity (a.u.).

Regarding “GCTTCGGCTCGGGGTGGGTTGGGTTGGGTTGGGTTCGATGCGGAGTCACCTAGTGCAG”, the binding signal was 32400 fluorescence intensity (a.u.).

As to “GTGTAACTTGTTTTGCTAGGGTTTTTGATTGCTTTTTACTCGGAGTCACCTAGTGCAG”, the binding signal is 12000 fluorescence intensity (a.u.).

Consider “AGGGTTGTGATTGGTTGGGAAGAGAATGTTGGTAGATAAGCGGAGTCACCTAGTGCAG”, for which the binding signal is 9400 fluorescence intensity (a.u.).

As to “TGAGCCTTGCTCGTCGGCGGCGAGGTGGGGTGGGGCGGGGCGGAGTCACCTAGTGCAG”, the binding signal was 20800 fluorescence intensity (a.u.).

Turning to “TATAGATAGATACTACCAGGGTTTCCAAACTGTTTTTTTGCGGAGTCACCTAGTGCAG”, the binding signal was 23300 fluorescence intensity (a.u.).

In the case of “ATCCTCCGCCGCCGCCTCACCTCCTCCGCCACCGCGCTCGCGGAGTCACCTAGTGCAG”, the binding signal was 8270 fluorescence intensity (a.u.).

With “TCCCCATCTCCGCCGCAGCCCTCGTCGTCGTCCTCGTCCTCGGAGTCACCTAGTGCAG”, the binding signal was 18900 fluorescence intensity (a.u.).

For the sequence “GACCTGTCTACCGCCGCCCTAGTGACTAATGTTGACCACACGGAGTCACCTAGTGCAG”, the binding signal was 12000 fluorescence intensity (a.u.).

With “AGTGTTAATCTTACTCCTTGTTGTATATTGCTAAGTTTTTCGGAGTCACCTAGTGCAG”, the binding signal was 12900 fluorescence intensity (a.u.).

Consider “TTTGTGTCACTTTTAAACATGTTCACGTCATTATTTTAGTCGGAGTCACCTAGTGCAG”, for which the binding signal was 9290 fluorescence intensity (a.u.).

For the sequence “TTATACTTTCTCTTTTTTTCACGTGTATATTTTCTAAACCCGGAGTCACCTAGTGCAG”, the binding signal was 9610 fluorescence intensity (a.u.).

Consider “ATTTGATTTATTGTTAAATATACTTTCATGTACACATATACGGAGTCACCTAGTGCAG”, for which the binding signal was 8240 fluorescence intensity (a.u.).

For the sequence “AATATATGACGCCGTTAACTTTTCGAACAACATTTGACTACGGAGTCACCTAGTGCAG”, the binding signal is 9760 fluorescence intensity (a.u.).

Turning to “GGGCGTGGTGGTGGTGGTGGTGGTTATACGGTTTTCGGTTCGGAGTCACCTAGTGCAG”, the binding signal was 25900 fluorescence intensity (a.u.).

Turning to “CTAAATTAATGGTCGCTTTGACTTTTTTTATGTAATGTTTCGGAGTCACCTAGTGCAG”, the binding signal is 14700 fluorescence intensity (a.u.).

As to “TGTTGTCGTCGTCCCTCTTCCTTTCCTTTCCTTTCCTTGCCGGAGTCACCTAGTGCAG”, the binding signal is 8870 fluorescence intensity (a.u.).

As to “TAATACTTTATGCGTGACTTATCTTTTTAAATTTTTTTCACGGAGTCACCTAGTGCAG”, the binding signal was 8970 fluorescence intensity (a.u.).

Take “TGTGGATGGCGGGGCGAGGCGGAATGGGGCGAATGCGGCGCGGAGTCACCTAGTGCAG”: the binding signal is 8240 fluorescence intensity (a.u.).

Turning to “AATATTTTTTTGAGGTTTTTTGTTGCGTTTAAAATTCAAACGGAGTCACCTAGTGCAG”, the binding signal was 8110 fluorescence intensity (a.u.).

Regarding “CATTGACTTTTTTAAACATGTTTGACTGTTCGTCTTATTCCGGAGTCACCTAGTGCAG”, the binding signal is 11500 fluorescence intensity (a.u.).

Take “CATTTGTGGTTTGTACATATTTATATAAGTTATTATAAATCGGAGTCACCTAGTGCAG”: the binding signal was 9060 fluorescence intensity (a.u.).

With “TCTTTTTTTTTTTCATTATTGTTTGAATATTGATTTCACACGGAGTCACCTAGTGCAG”, the binding signal is 8780 fluorescence intensity (a.u.).

Take “CCTCCCTTGTTTTCTGTACCAATACGTGATGCACCGGTCTCGGAGTCACCTAGTGCAG”: the binding signal is 8440 fluorescence intensity (a.u.).

For the sequence “TCAGTTTTTGTTTGCAATGTTTGACCACTCGTCTTATTCACGGAGTCACCTAGTGCAG”, the binding signal is 18500 fluorescence intensity (a.u.).

In the case of “TTAGCAAAAACATATCCTTTCTTGCCACACTACTAAGCCACGGAGTCACCTAGTGCAG”, the binding signal was 8160 fluorescence intensity (a.u.).

Consider “TTTGGGGTTTGAGAAGGTTGAGGAGGAGTTGGGAGGTTGACGGAGTCACCTAGTGCAG”, for which the binding signal is 9580 fluorescence intensity (a.u.).

For the sequence “TGGGGTTGGTTTGGTTTGGAGTACATCGAGATTCGAGAGACGGAGTCACCTAGTGCAG”, the binding signal was 19900 fluorescence intensity (a.u.).

For the sequence “TTAATCTTCACGCGTTTGCTTACTCCTATATATATATGTACGGAGTCACCTAGTGCAG”, the binding signal was 9730 fluorescence intensity (a.u.).

As to “ACATCTTATTTCCCTGGGTGGGGAGATTCTAGTTAAAATTCGGAGTCACCTAGTGCAG”, the binding signal is 19000 fluorescence intensity (a.u.).

In the case of “CGGCGGGTTAGGGTTTGGGGTTGGGGTAAGGATAGGAGGGCGGAGTCACCTAGTGCAG”, the binding signal was 14200 fluorescence intensity (a.u.).

With “ACCACTTAATCTTTATCTTTGTTAGATTCATTACTACTATCGGAGTCACCTAGTGCAG”, the binding signal is 8310 fluorescence intensity (a.u.).

As to “GGGGATTTTTTTTTCGGATCCAGAACGATCAGAGAGGGAGCGGAGTCACCTAGTGCAG”, the binding signal is 9300 fluorescence intensity (a.u.).

With “ACTTTTTAACCAACGTTTGACCATTCGTCTTATTCAAATTCGGAGTCACCTAGTGCAG”, the binding signal is 10600 fluorescence intensity (a.u.).

Turning to “TATATTTTCTTCTTCGTCACGATCGATGGGATTTTTATTTCGGAGTCACCTAGTGCAG”, the binding signal was 9040 fluorescence intensity (a.u.).

In the case of “CACCATCCATGCATATGCATCTTGTAGTTATTGCTTGCTCCGGAGTCACCTAGTGCAG”, the binding signal was 9580 fluorescence intensity (a.u.).

In the case of “AGACCGTTGACTTGACTAGTCCACTCCTCTTTCACACGTACGGAGTCACCTAGTGCAG”, the binding signal was 12100 fluorescence intensity (a.u.).

In the case of “CTCCAGCCGATATACATGCAGCCGCTGTCATCTTTTGTTCCGGAGTCACCTAGTGCAG”, the binding signal was 9100 fluorescence intensity (a.u.).

Regarding “CACAACTTTTCGTTTTTTATATTTGCACAAATTTTTTAATCGGAGTCACCTAGTGCAG”, the binding signal is 8650 fluorescence intensity (a.u.).

Consider “ACCTTTTTAAATATTTGACACTGTCGACTTTTTAGCACATCGGAGTCACCTAGTGCAG”, for which the binding signal was 9730 fluorescence intensity (a.u.).

As to “GCCCGTCTTCGTCCAGTTCCTGATCAGGTATGGTCCTTCTCGGAGTCACCTAGTGCAG”, the binding signal was 8060 fluorescence intensity (a.u.).
